Measurements reported in the supplement of paper PMC12669032.
Unmarked numbers belong to inactive results.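 Rule for the calls: active = AUC reduced over 20% with Padj below 0.05 in at least 2 of 3 replicates; inactive = otherwise.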

Columns and labels:
Test in all cases: growth AUC relative to DMSO control (median of replicates) (fraction); higher = more growth (less inhibition), active = hit call of the paper
Settings in all cases: 20 µM; 24 h
Akkermansia muciniphila = test system: Akkermansia muciniphila
In short: (§1)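 Gut bacteria were grown singly in mGAM at 37 °C without oxygen, from OD600 0.05, alongside 20 µM compound in 1% DMSO, and OD600 was read each hour for 24 h. Area under the growth curve was normalised to the median of solvent-only wells per plate, or to row and column medians on the industrial chemical plate. The minimum OD was set to 0 beforehand, and the reported value is the median of three biological replicates grown on separate days.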

Bacteroides caccae = test system: Bacteroides caccae
In short: as §1

Bacteroides clarus = test system: Bacteroides clarus
In short: as §1

Bacteroides dorei = test system: Bacteroides dorei
In short: as §1

Bacteroides stercoris = test system: Bacteroides stercoris
In short: as §1

[1] = test system: Bacteroides thetaiotaomicron
In short: as §1

Bacteroides uniformis = test system: Bacteroides uniformis
In short: as §1

[2] = test system: Bifidobacterium longum subsp. longum
In short: as §1

Clostridium difficile = test system: Clostridium difficile
In short: as §1

Collinsella aerofaciens = test system: Collinsella aerofaciens
In short: as §1

Compound	growth AUC (Akkermansia muciniphila)	growth AUC (Bacteroides caccae)	growth AUC (Bacteroides clarus)	growth AUC (Bacteroides dorei)	growth AUC (Bacteroides stercoris)	growth AUC [1]	growth AUC (Bacteroides uniformis)	growth AUC [2]	growth AUC (Clostridium difficile)	growth AUC (Collinsella aerofaciens)
COP(=S)(OC)Oc1nc(Cl)c(Cl)cc1Cl	1.06	1.01	1	0.998	0.947	0.96	0.935	1.01	0.975	0.991
CCC(C)(c1ccc(O)cc1)c1ccc(O)cc1	0.984	0.989	0.925	0.967	0.927	0.973	0.991	1.02	0.997	1
O=S1(=O)OCC2C(CO1)C1(Cl)C(Cl)=C(Cl)C2(Cl)C1(Cl)Cl (stereo not given)	1.39	0.997	0.945	0.962	0.765	0.984	0.914	1.11	1	0.993
Oc1ccc(Cl)cc1	0.989	0.997	0.952	1.01	0.981	0.997	0.987	0.971	0.981	0.988
COP(=S)(OC)Oc1ccc([N+](=O)[O-])c(Cl)c1	1.04	0.99	0.973	0.972	0.973	0.993	0.943	1.01	0.961	0.958
NCCO.O=C(O)c1nc(Cl)ccc1Cl	1.02	1.01	1.04	0.987	1.02	1.04	1	1.04	1	1.02
CCCCc1c(C)nc(NCC)nc1OS(=O)(=O)N(C)C	1.07	1.01	0.967	0.909	0.895	0.944	0.901	0.996	1.01	0.977
OC(Cc1ccccc1Cl)(Cn1cncn1)C1(Cl)CC1 (stereo not given)	0.867	0.974	0.963	1.01	0.966	0.985	0.971	1.01	0.958	0.953
Cc1ccn2nc(S(=O)(=O)Nc3c(F)cccc3F)nc2n1	1.04	0.968	0.986	0.957	0.955	0.985	1.06	1.03	1.03	0.945
Cc1nc(N(C)C)nc(OC(=O)N(C)C)c1C	1.02	0.997	0.989	1.05	1.05	1.02	0.977	0.826	1.05	1.04
CC(C)[C@H](C(=O)O[C@H](C#N)c1cccc(Oc2ccccc2)c1)c1ccc(Cl)cc1	1.1	0.99	0.979	1.04	0.778	1.01	1.02	0.917	1	0.921
CN(C)C(=S)SSC(=S)N(C)C	0.83	0.968	0.967	0.961	0.87	0.75 (active)	0.909	0.974	0.945	0.957
O=CNC(N1CCN(C(NC=O)C(Cl)(Cl)Cl)CC1)C(Cl)(Cl)Cl (stereo not given)	1.13	0.947	0.923	0.849	0.879	0.919	0.985	1.08	0.957	0.938
Nc1cc(Cl)ccc1Cl	1.03	0.993	1.05	1.04	1.25	1.03	1.03	0.992	1	1.01
CNC(=O)O/N=C(\C)C(C)S(C)(=O)=O (stereo not given)	1.15	0.99	1.01	0.969	0.931	1.03	1.01	1.27	0.98	0.953
COc1cccc(C(=O)NN(C(=O)c2cc(C)cc(C)c2)C(C)(C)C)c1C	1.14	0.966	0.996	0.933	0.951	0.986	0.958	0.975	0.969	0.92
N#Cc1sc2c(=O)c3ccccc3c(=O)c=2sc1C#N	0.95	0.982	0.948	0.979	0.783	0.974	0.882	0.84	0.968	1.09
CC(C1CC1)C(O)(Cn1cncn1)c1ccc(Cl)cc1 (mixture of isomers)	1.04	0.83	0.987	0.941	1.41	0.893	0.929	1.09	0.966	0.926
COCC(=O)N(c1c(C)cccc1C)[C@H](C)C(=O)OC	0.94	1	1.04	1.04	1.06	1	1.02	1.1	1.02	1.04

Compound	growth AUC (Akkermansia muciniphila)	growth AUC (Bacteroides caccae)	growth AUC (Bacteroides clarus)	growth AUC (Bacteroides dorei)	growth AUC (Bacteroides stercoris)	growth AUC [1]	growth AUC (Bacteroides uniformis)	growth AUC [2]	growth AUC (Clostridium difficile)	growth AUC (Collinsella aerofaciens)
Cc1ccc(N=CN(C)C=Nc2ccc(C)cc2C)c(C)c1	1.13	1.01	1.06	0.983	1.05	1.01	1.02	1.03	1.04	1.01
COCCN(C(=O)CCl)c1c(C)cccc1C	0.91	0.969	0.967	1.02	0.967	0.989	0.973	0.851	1	1.02
CCOP(=O)(SC(C)CC)N1CCSC1=O (stereo not given)	0.9	1.02	0.977	1	1.07	0.992	0.996	1.02	1.02	1.05
O=C1C(Cl)=C(Cl)C(=O)C(Cl)=C1Cl	1.08	1.09	1.01	0.978	0.877	0.986	0.976	0.969	1.03	0.992
CN(C)C(CSS(=O)(=O)[O-])CSS(=O)(=O)O.[Na+]	1.01	1.02	0.998	1.03	1.03	0.98	1.13	1.01	0.943	0.999
CCSCCSP(=S)(OC)OC	1.09	1.02	0.996	0.996	1.07	0.992	1.01	1.03	1.03	1.09
O=S1OCC2C(CO1)C1(Cl)C(Cl)=C(Cl)C2(Cl)C1(Cl)Cl (stereo not given)	1.08	1	0.962	0.999	0.779	0.976	0.874	1.04	0.992	0.971
C#CCN1C(=O)COc2cc(F)c(N3C(=O)C4=C(CCCC4)C3=O)cc21	1.23	1.01	0.994	0.931	1	1	0.959	1.02	0.929	0.944
CCCCCCCCCCCCCN1CC(C)OC(C)C1 (stereo not given)	0.931	0.969	1	1.01	1.03	0.993	0.982	0.908	0.923	0.941
ClC1=C(Cl)C2(Cl)[C@H]3[C@@H]4O[C@@H]4[C@H](Cl)[C@H]3C1(Cl)C2(Cl)Cl (single isomer, unassigned; isomer b)	1.29	0.98	0.973	0.933	0.752	0.96	0.89	1.19	1.01	0.957
COc1nc(C)nc(NC(=O)NS(=O)(=O)c2ccccc2Cl)n1	0.942	1	0.959	0.99	0.929	0.958	1	0.938	1.02	1.04
Oc1ccc(Cc2ccc(O)cc2)cc1	0.954	0.992	1.03	0.998	1.05	1.02	1.01	0.975	1.02	1.01
CC(C)C(C(=O)OC(C#N)c1cccc(Oc2ccccc2)c1)c1ccc(OC(F)F)cc1 (stereo not given)	0.959	0.981	0.956	1.02	1.08	0.987	1.01	0.965	1.01	1.01
O=C(NC(=O)c1c(F)cccc1F)Nc1cc(Cl)c(OC(F)(F)C(F)C(F)(F)F)cc1Cl (stereo not given)	0.997	0.981	0.982	1.02	1.01	0.99	0.962	0.981	1.04	0.94
O=C(O)COc1ccccc1	0.969	0.918	0.989	0.944	1.05	1.02	1	1.11	0.988	0.885
Nc1cc(Cl)cc(Cl)c1	1.1	0.895	1.04	1.03	1.33	1.01	1.04	1.08	1	0.984
O=P(O)(O)CCCl	1.07	0.964	1.02	0.986	1.08	1.01	1.03	1.07	0.959	0.973
CC(C)(C)C(O)C(Cc1ccc(Cl)cc1Cl)n1cncn1 (mixture of isomers)	1.11	0.923	0.969	0.889	0.868	0.921	0.932	1.04	1.01	0.936
CCOP(=S)(OCC)Oc1ccc([N+](=O)[O-])cc1	1.09	0.963	1	1.02	1.05	0.972	0.959	1.03	1	1.03

Compound	growth AUC (Akkermansia muciniphila)	growth AUC (Bacteroides caccae)	growth AUC (Bacteroides clarus)	growth AUC (Bacteroides dorei)	growth AUC (Bacteroides stercoris)	growth AUC [1]	growth AUC (Bacteroides uniformis)	growth AUC [2]	growth AUC (Clostridium difficile)	growth AUC (Collinsella aerofaciens)
O=[N+]([O-])/N=C1\NCCN1Cc1ccc(Cl)nc1	0.979	1.01	1.02	1.03	1.08	0.984	1	0.963	0.99	0.98
O=C(O)COc1nc(Cl)c(Cl)cc1Cl	1.13	0.874	0.989	0.94	1.19	1	0.993	1.04	0.963	0.99
CC1(C)C(C=C(Cl)Cl)C1C(=O)OC(C#N)c1ccc(F)c(Oc2ccccc2)c1 (mixture of isomers)	1.08	1	1.01	0.995	0.95	1.01	0.98	0.975	0.979	0.947
CCOC(=O)/C=C(C)/C=C/C[C@@H](C)CCCC(C)C	0.915	0.985	1.03	1.01	1.12	0.986	0.984	0.949	1.06	0.982
C[C@@H](Oc1ccc(Oc2nc3ccc(Cl)cc3o2)cc1)C(=O)O	1.03	1	1.01	0.924	1.09	1.01	0.929	1.16	0.905	0.961
CCSC(=O)N1CCCCCC1	0.873	1.05	0.974	1	1	0.995	0.966	0.992	0.992	0.981
O=C(O)CCl	0.94	0.966	0.991	0.982	1.07	1	0.947	0.938	0.995	0.976
CCOP(=S)(OCC)Oc1nc(Cl)c(Cl)cc1Cl	0.91	0.999	0.95	1.03	1.07	0.978	1	0.943	1.01	0.986
C[C@@H](Oc1ccc(Oc2cnc3cc(Cl)ccc3n2)cc1)C(=O)O	1.07	0.938	1.05	1	1.29	0.986	0.988	0.964	0.989	0.976
CCSC(=O)N(CC)C1CCCCC1	0.936	0.998	0.974	1.02	1.06	1.01	1.01	1.01	1.01	1.09
CC(C)(COCc1cccc(Oc2ccccc2)c1)c1ccc(OC(F)(F)Br)cc1	0.955	0.982	0.973	1.01	1.04	0.976	1.02	0.966	1.01	0.953
O=C(NC(=O)c1c(F)cccc1F)Nc1ccc(OC(F)(F)C(F)OC(F)(F)F)c(Cl)c1 (stereo not given)	0.979	0.991	1.01	1.03	0.982	0.974	0.997	1	0.985	0.971
Nc1nc(N)[nH]c(=O)n1	1.05	1.02	0.994	1.04	1	1.01	1.01	1.02	1	1.1
Cc1ccc(N(SC(F)(Cl)Cl)S(=O)(=O)N(C)C)cc1	0.918	1	1	1.04	1.02	1.02	1.03	1.03	0.991	0.989
CCCCc1c(C)nc(N(C)C)[nH]c1=O	0.964	1.01	0.966	0.984	1.03	0.989	0.982	0.998	0.997	1.05
COC(=O)C1(O)c2ccccc2-c2ccccc21	0.893	1.03	0.97	1	1.01	0.981	0.984	0.996	0.991	1.03
Nc1cc(Cl)cc(C(=O)O)c1Cl	1.03	0.975	1.02	1.04	1.06	1	0.958	1.04	1.01	1.06
CCOP(=S)(OCC)Oc1cc(Cl)c(Br)cc1Cl	0.917	0.936	0.94	1.02	0.953	0.979	0.966	0.954	0.977	0.98
Cc1cc(C)c(C2=C(OC(=O)CC(C)(C)C)C3(CCCC3)OC2=O)c(C)c1	1.2	0.977	1	0.988	1.23	1.05	0.958	1.05	0.98	1.02
